Experimental findings from PubChem BioAssay (NCATS) are described below.

Structures are written as SMILES. Records with an inconclusive call do not appear. Active and inactive are the calls of the source. The call rests on the fitted dose curve; in most records, active means well fitted activation curve with a large enough effect; inconclusive means small, poorly fitted or top-dose-only effect; inactive means no such curve, though single readings can be large or run the other way.

A short description of this experiment: qHTS for Activators of Parkin Expression: LOPAC Validation Assay (FLuc Reporter) (AID 720573). The note with it: Cell line, PRKN promoter firefly luciferase reporter, vehicle wells = 0, positive control = 100%; series mostly up to 46.1 µM. The text has this: Parkin is an E3 ubiquitin ligase localized in the cytosol of cells expressed in many tissues, including brain, skeletal muscle, heart and liver tissues. One hour after stress induction by mitochondrial uncouplers (which mimic mitochondria damage by decreasing the mitochondrial inner membrane electrochemical gradient that is used to produce ATP), Parkin translocates from the cytosol to mitochondria in many cultured cell types, including neurons and HeLa cells. Administration of other mitochondrial poisons, such as Paraquat and azide in cells lacking mitochondrial DNA (mtDNA), induces Parkin translocation to mitochondria. […] It was proposed that Parkin (together with Pink1) mediates a mitochondrial quality control pathway to maintain organelle population fidelity by removing damaged mitochondria. Understanding the normal physiologic role of Parkin (and Pink1) may uncover novel treatment strategies for sporadic Parkinson's disease patients with mutation in these genes.
A cell based qHTS in 1536 well format was developed assess modulation of Parkin expression using a neuronal cell line that stably expresses a stably expresses a luminescent coincidence reporter (FLuc and NLuc reporters) behind the Parkin promoter. The LOPAC library is used to validate the assay for quantitative high-throughput screening. The data herein reports the signal from the FLuc reporter. An increase in this signal = activation of Parkin expression. For this assay , a positive control normalized signal increase corresponding to a high quality qHTS curve class in both luminescent channels is the desired outcome for this assay.
NIH Chemical Genomics Center [NCGC]
NIH Molecular Libraries Probe Centers Network [MLPCN]
Assay Submitter (PI): Richard Youle, National Institute of Neurological Disorders and Strokes (NINDS), NIH
[1] Narendra, D., et al., Parkin is recruited selectively to impaired mitochondria and promotes their autophagy. J Cell Biol, 2008. 183(5): p. 795-803.
[2] Suen, D.F., et al., Parkin overexpression selects against a deleterious mtDNA mutation in heteroplasmic cybrid cells. Proc Natl Acad Sci U S A, 2010. […] 11835-40.
[3] Cheng K, Inglese J. A coincedence reporter-gene system for high-throughput screening. Nat Methods. 2012: 9(10);937
Five microliters (1,500 cells/well) of the Parkin coincidence reporter cells were seeded to 1536 well assay plates (Greiner Catalog # 789173-F) and incubated at 37 C, 5% CO2 for 24 hours. Compounds (23 nL) were pinned using the Kalypsys robotic system equipped with 1536 pin head adaptor in 7-point dose response. The assay plates were incubated for additional 24 hr at 37 C, 5% CO2 followed by a volume reduction in each well to 2 uL using an automated plate washer/aspirator. Following the volume reduction,2 uL of FLuc detection reagent and plates were incubated for 10 minutes at room temperature. The FLuc luminescence signal was obtained using the PerkinElmer ViewLux plate imager and then 2 uL of NanoLuc detection reagent was added to the plates. After another 10 minute incubation, NanoLuc signal was obtained using the PerkinElmer ViewLux plate imager as before. Data from each channel was normalized to DMSO (neutral control) and the positive control compounds (100%).
Consider `Cc1c2ccncc2c(C)c2c1[nH]c1ccccc12`, for which the result was inactive.

As for `CC(N)Cc1c[nH]c2ccc(O)cc12` (stereo not given), the outcome was inactive.

For the compound `C[N+](C)(C)CC#CCN1CCCC1=O`, the outcome was inactive.

Consider `CCCN(CCC)CCc1c[nH]c2ccc(C(N)=O)cc12`, for which the outcome was inactive.

Regarding `c1ccc2c(N3CCNCC3)cccc2c1`, the outcome was inactive.

On to `c1ccc2c(c1)[I+]c1ccccc1-2`, for which the result was inactive.

As to `COC(=O)N1CCN(C(=O)Cc2ccc(Cl)c(Cl)c2)C(CN2CCCC2)C1` (stereo not given), the compound was classed as inactive.

Consider `CO[C@H]1CC=C2CCN3CCC4=C(CC(=O)OC4)[C@]23C1`, for which the call was inactive.

For the compound `C[Se]C[C@H](N)C(=O)O`, the compound was called inactive.

Consider `C=CCN1CC[C@]23c4c5ccc(O)c4O[C@@H]2/C(=N/N=C2\CC[C@@]4(O)C6Cc7ccc(O)c8c7[C@@]4(CCN6CC=C)[C@@H]2O8)CC[C@@]3(O)C1C5`, for which the compound was called inactive.

As to `COc1ccc2c(c1)C13CCCCC1C(C2)N(C)CC3` (stereo not given), the compound was classed as inactive.

Turning to `NNC(=O)c1ccc(O)cc1`, the result was inactive.

Take `NCCc1c[nH]c2ccc(C(N)=O)cc12`: the compound was classed as inactive.

Regarding `N[C@@H](Cn1oc(=O)[nH]c1=O)C(=O)O`, the compound was called inactive.

In the case of `CCCN(CCC)[C@@H]1CCc2cccc(O)c2C1`, the compound was called inactive.

Regarding `CC(=O)c1c(O)c(C)c(O)c(Cc2c(O)c3c(c(C(=O)/C=C/c4ccccc4)c2O)OC(C)(C)C=C3)c1O`, the compound was classed as inactive.

Consider `c1ccc2cc(CC3=NCCN3)ccc2c1`, for which the result was inactive.

On to `C[C@]12Cc3cn4c(nc3C=C1CCC1C2CC[C@@]2(C)[C@H]1CC[C@@]2(O)C#N)nc1ccccc14` (stereo not given in full), for which the result was inactive.

Take `CC(=O)OCC1=C(C(=O)O)N2C(=O)[C@@H](NC(=O)CCC[C@@H](N)C(=O)O)[C@H]2SC1`: the compound was classed as inactive.

For `CC(=O)NBr`, the result was inactive.

On to `CCCN1CCC[C@@H](c2cccc(O)c2)C1`, for which the result was inactive.

As to `OC1CCCCC1N1CCC(c2ccccc2)CC1` (stereo not given), the compound was called inactive.

`CCCC[N+]1(C)C2CC(OC(=O)[C@H](CO)c3ccccc3)CC1C1OC12` (stereo not given in full): the result was inactive.

On to `CCCN(CCC)CCc1ccc(O)c(O)c1`, for which the result was inactive.

For the compound `COc1ccc2[nH]c3c(c2c1)CCNC3`, the compound was called inactive.

`NC(=O)COc1c(F)cc(SCCNS(=O)(=O)c2ccccc2)cc1F`: the compound was called inactive.

With `CCCN(CCC)[C@H]1CCc2c(F)ccc(O)c2C1`, the compound was called inactive.

For `CCCn1c(=O)c2[nH]c(C3CCCC3)nc2n(CCCOC(=O)c2ccc(S(=O)(=O)F)cc2)c1=O`, the call was inactive.

Turning to `CCS(=O)(=O)Nc1cccc(C(=C2CCCCC2)c2cnc[nH]2)c1`, the outcome was inactive.

Consider `CN1CCC(c2c[nH]c3ccc(O)cc23)CC1`, for which the result was inactive.

Take `O=[N+]([O-])c1cc(O)c(O)c([N+](=O)[O-])c1`: the outcome was inactive.

Take `CC(C)NP(=O)(NC(C)C)OP(=O)(NC(C)C)NC(C)C`: the compound was called inactive.

For `C=CCN1CCC23c4c5ccc(O)c4O[C@H]2C(=O)CC[C@@]3(O)C1C5` (stereo not given in full), the compound was classed as inactive.

As for `CCCN(CCC)C1Cc2cc(OC)c(OC)cc2C1`, the call was inactive.

Regarding `COc1ccc(CNC(=O)/C=C/c2ccc3[nH]cc(CCN(C)C)c3c2)cc1`, the compound was called inactive.

`CCCN1CCc2cccc3c2[C@H]1Cc1ccc(O)c(O)c1-3`: the compound was classed as inactive.

For `Ic1ccccc1CNC1C2CCN(CC2)C1C(c1ccccc1)c1ccccc1` (stereo not given), the compound was called inactive.

On to `C[N+]1(C)C2CCC1CC(OC(=O)c1c[nH]c3ccccc13)C2` (stereo not given), for which the call was inactive.

As for `C=CCN(C1=NCCN1)c1c(Cl)cccc1Cl`, the compound was called inactive.

For `COc1ccc2c(c1)[C@@]13CCCC[C@H]1[C@@H](C2)NCC3`, the compound was called inactive.
